The source made the active and inactive calls.
Key:
[1] = system: Plasmodium falciparum Sir2 (PF13_0152, Sir2A); assay: Plasmodium falciparum Sir2A binding compounds – biochemical, small-molecule microarray, 635 nm fluorescence, primary screen (AID 1098); settings: fluorescence 635 nm, higher = more signal;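 further: score merges spot fluorescence intensity with its signal-to-noise ratio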
[2] = probe aDKK1 binding to arrayed compounds – biochemical, biotinylated probe, 635/667 nm fluorescence, primary screen (AID 1099); settings: small-molecule microarray, higher = more signal;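 further: score merges 667nm spot fluorescence with signal to noise across triplicate slides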
[3] = probe aCHRDL2 binding to arrayed compounds – biochemical, biotinylated probe, 635/667 nm fluorescence, primary screen (AID 1100); settings: small-molecule microarray, higher = more signal
[4] = change in splice reporter luminescence, either direction, cell-based, HEK293, spliceosome inhibition project, primary screen (AID 1101); settings: HEK293 splicing luciferase reporter, 24 h, higher = more signal, called active from +8 up or from −8 down;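 further: HEK293 cells carrying a splicing-competent luciferase reporter gene; test concentration not given here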
[5] = biological target: Fibroblast growth factor 10 (Homo sapiens) (UniProt O15520); assay: compounds binding fibroblast growth factor 10 – biochemical, small-molecule microarray, 635 nm fluorescence, primary screen (AID 1102); settings: FGF10 binding, fluorescence 635 nm, higher = more signal
Chain of Fibroblast growth factor 10 (Homo sapiens) (O15520 whole entry, looked up): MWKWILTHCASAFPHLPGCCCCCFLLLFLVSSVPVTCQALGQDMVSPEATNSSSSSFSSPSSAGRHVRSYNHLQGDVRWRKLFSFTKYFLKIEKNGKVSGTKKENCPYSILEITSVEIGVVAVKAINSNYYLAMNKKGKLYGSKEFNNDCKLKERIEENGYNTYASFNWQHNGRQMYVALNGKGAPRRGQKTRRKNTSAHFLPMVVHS

[6] = system: glycogen synthase kinase-3 (GSK3A per assay name; protocol says GSK3B); assay: compounds binding glycogen synthase kinase-3 – biochemical, small-molecule microarray, 635 nm fluorescence, GSK3A, primary screen (AID 1103); settings: fluorescence 635 nm, higher = more signal; further: the record names both GSK3A and GSK3B
[7] = biological target: Epidermal growth factor receptor (Homo sapiens) (UniProt P00533); assay: compounds binding epidermal growth factor receptor – biochemical, small-molecule microarray, 635 nm fluorescence, primary screen (AID 1104); settings: EGFR binding, higher = more signal;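 further: score merges 667 nm emission intensity with spot signal to noise over triplicate slides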
Chain of Epidermal growth factor receptor (Homo sapiens) (P00533 whole entry, looked up): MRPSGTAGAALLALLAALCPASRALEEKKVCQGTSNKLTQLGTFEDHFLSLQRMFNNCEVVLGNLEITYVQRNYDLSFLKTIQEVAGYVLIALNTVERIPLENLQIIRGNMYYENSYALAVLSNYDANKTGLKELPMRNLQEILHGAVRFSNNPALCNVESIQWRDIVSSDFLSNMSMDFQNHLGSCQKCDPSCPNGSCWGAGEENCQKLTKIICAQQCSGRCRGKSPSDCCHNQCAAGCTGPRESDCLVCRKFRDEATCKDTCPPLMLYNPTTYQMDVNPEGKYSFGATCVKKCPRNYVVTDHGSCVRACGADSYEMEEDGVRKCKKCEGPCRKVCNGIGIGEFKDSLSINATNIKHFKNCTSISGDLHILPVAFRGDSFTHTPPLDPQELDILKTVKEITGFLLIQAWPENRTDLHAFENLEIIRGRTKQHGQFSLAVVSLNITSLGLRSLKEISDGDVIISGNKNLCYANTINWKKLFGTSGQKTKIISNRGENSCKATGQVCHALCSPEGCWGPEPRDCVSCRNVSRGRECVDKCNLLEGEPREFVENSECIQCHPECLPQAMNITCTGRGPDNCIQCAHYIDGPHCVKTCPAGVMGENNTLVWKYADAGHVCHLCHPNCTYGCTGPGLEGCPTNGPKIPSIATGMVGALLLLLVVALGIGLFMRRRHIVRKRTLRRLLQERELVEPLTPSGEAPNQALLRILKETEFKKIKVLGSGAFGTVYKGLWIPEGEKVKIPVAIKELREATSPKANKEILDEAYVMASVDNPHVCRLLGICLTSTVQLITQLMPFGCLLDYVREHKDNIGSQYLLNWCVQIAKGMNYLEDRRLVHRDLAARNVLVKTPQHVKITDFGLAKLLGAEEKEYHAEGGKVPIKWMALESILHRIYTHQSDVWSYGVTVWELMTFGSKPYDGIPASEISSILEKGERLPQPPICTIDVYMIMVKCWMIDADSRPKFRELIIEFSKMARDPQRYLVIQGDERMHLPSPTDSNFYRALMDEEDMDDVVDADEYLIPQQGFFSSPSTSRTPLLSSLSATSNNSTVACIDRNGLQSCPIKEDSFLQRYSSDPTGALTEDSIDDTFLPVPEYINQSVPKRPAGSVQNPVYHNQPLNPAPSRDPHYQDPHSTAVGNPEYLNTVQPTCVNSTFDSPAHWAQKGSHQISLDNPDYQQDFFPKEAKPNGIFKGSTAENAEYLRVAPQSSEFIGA

[8] = biological target: Follistatin-related protein 3 (Homo sapiens) (UniProt O95633); assay: compounds binding follistatin-related protein 3 – biochemical, small-molecule microarray, 635 nm fluorescence, primary screen (AID 1105); settings: FSTL3 binding, higher = more signal;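 further: score merges emission near 667 nm and signal to noise per printed spot across three slides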
Chain of Follistatin-related protein 3 (Homo sapiens) (O95633 whole entry, looked up): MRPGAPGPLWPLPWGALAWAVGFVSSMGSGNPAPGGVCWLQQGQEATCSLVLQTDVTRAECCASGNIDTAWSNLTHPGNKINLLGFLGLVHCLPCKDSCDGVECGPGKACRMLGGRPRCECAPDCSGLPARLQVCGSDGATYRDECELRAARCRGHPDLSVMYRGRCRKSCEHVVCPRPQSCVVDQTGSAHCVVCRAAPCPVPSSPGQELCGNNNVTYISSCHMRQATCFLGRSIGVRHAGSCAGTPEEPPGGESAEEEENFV

[9] = biological target: Dickkopf-related protein 1 (Homo sapiens) (UniProt O94907); assay: small molecules binding DKK1 protein – biochemical, small-molecule microarray, 635 nm fluorescence scan, primary screen (AID 1106); settings: higher = more signal;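 further: score merges emission near 667 nm with signal to noise over three replicate slides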
Chain of Dickkopf-related protein 1 (Homo sapiens) (O94907 whole entry, looked up): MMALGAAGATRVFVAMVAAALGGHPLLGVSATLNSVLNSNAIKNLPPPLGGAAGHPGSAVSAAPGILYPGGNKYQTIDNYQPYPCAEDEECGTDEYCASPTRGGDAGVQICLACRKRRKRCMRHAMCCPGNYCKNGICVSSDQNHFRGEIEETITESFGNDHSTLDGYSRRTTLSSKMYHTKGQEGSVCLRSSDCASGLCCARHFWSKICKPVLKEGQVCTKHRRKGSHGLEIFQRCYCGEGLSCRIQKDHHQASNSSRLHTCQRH

[10] = system: Inhibin beta A chain (activin A); assay: small molecules binding activin A – biochemical, small-molecule microarray, 635 nm fluorescence scan, primary screen (AID 1107); settings: INHBA, higher = more signal;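 further: mouse activin A protein probed at 4.33 µg/mL on printed slides; score merges bound-protein fluorescence near 667 nm with spot signal-to-noise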
[11] = system: Human papillomavirus type 1a protein E7 (residues 44-93); assay: small molecules binding HPV E7 44-93 – biochemical, small-molecule microarray, residues 44-93, 635 nm fluorescence, primary screen (AID 1108); settings: fluorescence 635 nm, higher = more signal;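 further: E7 fragment applied at 1 µg/mL in TBST for 1 h at 4 C; score combines spot fluorescence with its signal to noise ratio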
[12] = hepatitis C replication reporter changes, two-sided – Huh7 cells, luciferase reporter, HCV replication inhibitor project, primary screen (AID 1109); settings: Huh7 HCV replicon luciferase reporter, 48 h; higher = more signal;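 further: huh7 hepatoma cells harbouring a luciferase neomycin HCV replicon reporter; luciferase luminescence as measure of HCV replicon replication; test concentration not given here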
[13] = biological target: Left-right determination factor 2 (Homo sapiens) (UniProt O00292); assay: small molecules binding LEFTY2 protein – biochemical, small-molecule microarray, 635 nm fluorescence scan, primary screen (AID 1110); settings: higher = more signal
Chain of Left-right determination factor 2 (Homo sapiens) (O00292 whole entry, looked up): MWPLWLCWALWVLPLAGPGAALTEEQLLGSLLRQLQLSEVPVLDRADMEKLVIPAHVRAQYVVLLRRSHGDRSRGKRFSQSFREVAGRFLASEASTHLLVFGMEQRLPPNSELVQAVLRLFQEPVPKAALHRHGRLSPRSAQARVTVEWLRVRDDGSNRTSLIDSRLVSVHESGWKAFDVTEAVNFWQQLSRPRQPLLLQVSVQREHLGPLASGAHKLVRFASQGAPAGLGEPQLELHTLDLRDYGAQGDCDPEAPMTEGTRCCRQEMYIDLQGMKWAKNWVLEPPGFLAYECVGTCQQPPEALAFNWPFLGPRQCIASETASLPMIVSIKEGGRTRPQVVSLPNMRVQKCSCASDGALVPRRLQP

[14] = biological target: Calmodulin-1 (Homo sapiens) (UniProt P0DP23); assay: small molecules binding calmodulin-1 with EGTA – biochemical, small-molecule microarray, Cy5-labelled CALM1, profiling panel (AID 1111); settings: Cy5-CALM1 binding fluorescence, higher = more signal;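 further: labelled calmodulin applied in Tris saline Tween buffer holding calcium plus EGTA and DTT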
[15] = biological target: Calmodulin-1 (Homo sapiens) (UniProt P0DP23); assay: small molecules binding Ca-loaded calmodulin-1 – biochemical, small-molecule microarray, Cy5-labelled CALM1, plus calcium, artefact control for SMM control-protein annotation, profiling panel (AID 1112); settings: Cy5-CALM1 binding fluorescence, higher = more signal;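 further: score merges spot fluorescence with signal to noise from triplicate slides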
[16] = probe aWnt5a binding to arrayed compounds – biochemical, biotinylated probe, 635/667 nm fluorescence, primary screen (AID 1113); settings: small-molecule microarray, higher = more signal;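 further: score merges 667 nm fluorescence intensity with signal-to-noise per printed feature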
[17] = probe aShh binding to arrayed compounds – biochemical, biotinylated probe, 635/667 nm fluorescence, primary screen (AID 1114); settings: small-molecule microarray, higher = more signal;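 further: probe is biotin-labelled aShh protein from a stem cell growth factor screen; measures binding of labelled protein to compounds printed on the slide; score merges feature fluorescence at 667 nm with signal-to-noise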
[18] = probe aNog binding to arrayed compounds – biochemical, biotinylated probe, 635/667 nm fluorescence, primary screen (AID 1115); settings: small-molecule microarray, higher = more signal;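 further: probe is biotinylated aNog protein used at 0.15 µg/mL for 1 h at 4 C; z-score combines 667 nm fluorescence of each spot with its signal to noise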
[19] = biological target: Torsin-1A-interacting protein 1 (Homo sapiens) (UniProt Q5JTV8); assay: compound microarray binding of lysate hLAP1 – cell lysate, small-molecule microarray, COS7 lysate, 635/667 nm fluorescence, primary screen (AID 1116); settings: 635 nm fluorescence, higher = more signal
Chain of Torsin-1A-interacting protein 1 (Homo sapiens) (Q5JTV8 whole entry, looked up): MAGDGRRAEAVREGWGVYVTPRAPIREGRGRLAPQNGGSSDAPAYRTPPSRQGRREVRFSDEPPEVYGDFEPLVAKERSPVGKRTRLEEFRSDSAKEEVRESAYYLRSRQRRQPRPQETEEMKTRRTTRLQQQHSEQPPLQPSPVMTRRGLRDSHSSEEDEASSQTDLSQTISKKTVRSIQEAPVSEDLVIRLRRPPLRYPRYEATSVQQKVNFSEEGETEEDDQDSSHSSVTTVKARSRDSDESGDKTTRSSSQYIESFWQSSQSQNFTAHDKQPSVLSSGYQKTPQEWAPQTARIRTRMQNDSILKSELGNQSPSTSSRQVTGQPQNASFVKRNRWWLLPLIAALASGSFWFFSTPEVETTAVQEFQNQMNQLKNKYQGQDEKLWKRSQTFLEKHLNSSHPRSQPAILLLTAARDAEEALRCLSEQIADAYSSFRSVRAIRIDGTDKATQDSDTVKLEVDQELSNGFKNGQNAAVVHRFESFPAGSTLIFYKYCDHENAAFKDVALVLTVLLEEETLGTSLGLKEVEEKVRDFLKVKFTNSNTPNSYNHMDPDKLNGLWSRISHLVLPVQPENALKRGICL

[20] = biological target: Alpha-bungarotoxin (Bungarus multicinctus) (UniProt P60615); assay: compounds binding labelled alpha-BTX control protein – biochemical, small-molecule microarray, Alexa647 label, 635/667 nm fluorescence, artefact control for SMM control protein annotation, profiling panel (AID 1117); settings: alpha-BTX-A647 binding fluorescence, higher = more signal
Chain of Alpha-bungarotoxin (Bungarus multicinctus) (P60615 whole entry, looked up): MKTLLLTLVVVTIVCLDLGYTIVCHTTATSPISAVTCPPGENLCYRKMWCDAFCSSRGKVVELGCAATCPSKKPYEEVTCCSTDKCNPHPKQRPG

Row | SMILES | composite z-score [1] | composite z-score [2] | composite z-score [3] | z-score [4] | composite z-score [5] | composite z-score [6] | composite z-score [7] | composite z-score [8] | composite z-score [9] | composite z-score [10] | composite z-score [11] | z-score [12] | composite z-score [13] | composite z-score [14] | composite z-score [15] | composite z-score [16] | composite z-score [17] | composite z-score [18] | composite z-score [19] | composite z-score [20]
1 | COC(=O)C1=CC(c2ccc(CO)cc2)=CC(c2cccs2)N(Cc2cccc(OC(F)(F)F)c2)C=C1C(=O)OC (stereo not given) | 1.49 | -0.0873 | 0.428 | 0.939 (inactive) | 0.945 | 1.26 | -0.41 | 0.568 | -0.0789 | 1.09 | 0.532 | -1.84 | -0.0215 | 2.19 | 0.815 | -0.0236 | 0.685 | 1.39 | 1.81 | 3.16
2 | CCCN1C(=O)[C@@]2(CCS(=O)(=O)c3ccccc3)N=C(c3ccc(OCCCO)cc3)O[C@H]2c2ccccc21 | 0.915 | 0.164 | 0.827 | 0.597 (inactive) | 0.736 | 1.31 | 0.279 | 0.998 | 0.503 | 0.96 | 1.45 | -2.08 | 0.224 | 0.248 | -0.598 | -0.0721 | -0.0234 | -0.269 | 0.307 | 1.01
3 | CC(=O)NCCCC[C@@H]1NC(=O)[C@H]2C[C@@H](C(=O)NCCCCCCN(C)C)[C@@H](c3ccc(O)cc3)N2C1=O | 1.04 | -0.124 | 0.0091 | -0.808 (inactive) | 0.815 | 1.35 | 0.851 | 1.55 | 1.14 | 0.775 | 0.19 | 1.87 | 0.851 | -0.382 | -1.53 | -0.154 | 0.23 | 0.512 | 1.85 | 2.01
4 | O=C1O[C@H](c2ccccc2)[C@H](c2ccccc2)N2[C@H]1[C@@H](C(=O)Nc1nc3ccccc3s1)[C@]1(C(=O)Nc3ccc(C#CC4(O)CCCCCC4)cc31)[C@H]2c1ccc(O)cc1 | 1.53 | 0.0991 | -0.0778 | -0.493 (inactive) | 1.13 | 1.27 | 0.556 | 0.976 | 0.413 | 0.357 | 1.38 | -0.733 | 0.596 | 1.94 | 0.597 | -0.0125 | -0.203 | -0.387 | 1.58 | 2.17
5 | CC1=C([C@H](O)CCc2ccccc2)[C@H](CO)[C@@H]2C(=O)N(Cc3ccccc3)C(=O)[C@@H]2C1 | 0.0539 | -0.264 | -0.551 | -0.46 (inactive) | 0.27 | -0.453 | -0.176 | 0.785 | 0.28 | 0.317 | 0.0933 | -0.266 | 0.334 | 0.62 | -0.503 | -0.0644 | -0.289 | -0.27 | 0.421 | 1.71
6 | COc1ccc(NN2C(C(O)c3cc(OC)c(OC)c(OC)c3)C=CC3C(=O)N(C4CCCCC4)C(=O)C32)cc1 (stereo not given) | 0.573 | 1.16 | 1.31 | -0.617 (inactive) | 0.672 | 1.04 | -0.187 | 0.563 | -0.61 | 0.973 | 1.22 | -1.92 | -0.346 | 1.58 | 0.509 | 0.114 | -0.226 | 0.273 | 0.479 | 1.96

From PubChem BioAssay
